These results are taken from the supplement of paper PMC5662767.

Each structure is given as a SMILES string. Structures can show the parent of a compound that is named as a salt.

For the assay, the system named is Drosophila S2 cl14 SmoIP sensor cells. In words: normalized SmoIP GFP fluorescence (untreated unstimulated = 0%, untreated Hh-stimulated = 100%); higher = more Smo activation sensor fluorescence. The following applies: compound concentration: 2 uM, 24 h.
[1] abbreviates: stimulation: Hh conditioned medium (+Hh).
[2] abbreviates: stimulation: mock conditioned medium (-Hh).
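Further: flow cytometry read-out as median GFP intensity of gated cells, compounds added 30 min before Hh-conditioned or mock medium, mock-treated cells serving as unstimulated baseline.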

For the compound `CN1CCN2c3ccccc3Cc3ccccc3C2C1` (centres undefined) [Mianserin-hydrochloride], the “normalized SmoIP GFP fluorescence” value under setting [1] is 115% and the “normalized SmoIP GFP fluorescence” value under setting [2] came out at 4.04%.

Turning to `Cc1cc(Nc2ncc(Cl)c(Nc3ccccc3S(=O)(=O)C(C)C)n2)c(OC(C)C)cc1C1CCNCC1`, the “normalized SmoIP GFP fluorescence” value reads like this: under setting [1], 113%; under setting [2], 3.77%.

For the compound `COc1ccc2c(c1)C(=O)N(CCc1ccc(S(=O)(=O)NC(=O)NC3CCCCC3)cc1)C(=O)C2(C)C` [gliquidone], the “normalized SmoIP GFP fluorescence” value is 105% under setting [1] and -4.01% under setting [2].

For the compound `C[C@@]1(c2cc(-c3cncnc3)c(F)cc2F)CCSC(N)=N1`, the “normalized SmoIP GFP fluorescence” value is 97% under setting [1] and 10.2% under setting [2].

`CCOC(=O)[C@H](CCc1ccccc1)N[C@@H](C)C(=O)N1Cc2ccccc2C[C@H]1C(=O)O` [quinapril-hydrochloride-accupril]: the “normalized SmoIP GFP fluorescence” value by setting is: under setting [1], 125%; under setting [2], 2.95%.

For `CC(C)(C)NS(=O)(=O)c1cncc(-c2cc(F)c3nc(N)nn3c2)c1`, the “normalized SmoIP GFP fluorescence” value runs as follows: under setting [1], 104%; under setting [2], -4.47%.

For `CCc1cccc2c3c([nH]c12)C(CC)(CC(=O)O)OCC3` (centres undefined) [Etodolac], the “normalized SmoIP GFP fluorescence” value under setting [1] worked out at 104% and the “normalized SmoIP GFP fluorescence” value under setting [2] was -3.17%.

With `CN(NC(=O)CC(=O)NN(C)C(=S)c1ccccc1)C(=S)c1ccccc1` [Elesclomol], the “normalized SmoIP GFP fluorescence” value under setting [1] worked out at 145% and the “normalized SmoIP GFP fluorescence” value under setting [2] turned out to be 17.1%.

On to `O=c1ncccn1[C@@H]1O[C@H](CO)[C@@H](O)[C@H]1O` [zebularine], for which the “normalized SmoIP GFP fluorescence” value is 108% under setting [1] and -3.16% under setting [2].

As to `COc1ccc(CNc2nc(N3CCC[C@H]3CO)ncc2C(=O)NCc2ncccn2)cc1Cl` [avanafil], the “normalized SmoIP GFP fluorescence” value reads like this: under setting [1], 106%; under setting [2], -2.31%.

In the case of `C1=C/COCc2cc(ccc2OCCN2CCCC2)Nc2nccc(n2)-c2cccc(c2)COC/1` [pacritinib-sb1518], the “normalized SmoIP GFP fluorescence” value is, setting by setting: under setting [1], 114%; under setting [2], 1.72%.

Turning to `CNC(=O)c1cc(Oc2ccc(NC(=O)Nc3cc(C(C)(C)C)nn3-c3ccc4ncccc4c3)c(F)c2)ccn1`, the “normalized SmoIP GFP fluorescence” value is, setting by setting: under setting [1], 183%; under setting [2], 0.605%.
